Structures can show the parent of a compound that is named as a salt.
Columns and labels:
Settings in all cases: 20 µM
[1] = system: Salmonella enterica typhimurium; test: growth AUC normalised to DMSO control (fraction of control); higher = less growth inhibition, active = hit call of the paper
In short: (§1)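 Hemin and NAD were added to the medium for Haemophilus parainfluenzae. All pathogens, after two anaerobic passages, were inoculated at a starting OD578 of 0.01 into pre-reduced mGAM plates with 20 μM compound and 1% DMSO under breathable seals, and OD578 was read hourly for 24 h in three biological replicates. AUC of each growth curve was obtained with the trapezoidal rule up to the exponential-to-stationary transition and normalised to DMSO controls from the same plate.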

Shigella flexneri = test: as above
In short: as §1

Vibrio cholerae = test: as above
In short: as §1

[2] = system: Yersinia pseudotuberculosis; test: as above
In short: as §1

[3] = system: S. enterica typhimurium WT; test: growth AUC normalised to DMSO control (median) (fraction of control); higher = less growth inhibition, active = hit call of the paper
In short: (§2)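 Area under the growth curve, calculated by the trapezoidal rule up to entry into stationary phase, was normalised to vehicle wells on the same plate. Strains had been passaged twice overnight without oxygen and then grown in mGAM in 96-well plates from OD578 0.01, each with an approved-drug library compound at 20 μM in 1% DMSO. OD578 was read hourly over 24 h in an anaerobic incubator, and the median of three biological replicates is given.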

[4] = system: S. enterica typhimurium tolC KO; test: as above
In short: as §2

P. vulgatus RND KO = test: as above
In short: as §2

P. vulgatus WT = test: as above
In short: as §2

Measured: growth AUC normalised to DMSO control
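For growth AUC normalised to DMSO control (median) in this document: active when median AUC fell below 0.1.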

C[C@@H](O)[C@H]1C(=O)N2C(C(=O)O)=C(SCCNC=N)C[C@H]12 [Imipenem]
inactive: [1] 1.02 | Vibrio cholerae 1 | [2] 0.967 | [3] 1 | [4] 0.996
active: Shigella flexneri 0.63

CN1CCN(c2c(F)cc3c(=O)c(C(=O)O)cn4c3c2SCC4)CC1 [Rufloxacin]
active: [1] 0.006 | Shigella flexneri 0.0254 | Vibrio cholerae 0.0252 | [2] 0.0274 | [3] 0.0284 | [4] 0.00853
inactive: P. vulgatus RND KO 0.63 | P. vulgatus WT 0.47

Cc1ncc(C[n+]2csc(CCO)c2C)c(N)n1 [Thiamine hydrochloride]
inactive: Shigella flexneri 0.961 | Vibrio cholerae 0.967 | [2] 0.999 | P. vulgatus RND KO 0.978 | P. vulgatus WT 0.981 | [3] 0.998 | [4] 0.996

Cc1onc(-c2c(F)cccc2Cl)c1C(=O)N[C@@H]1C(=O)N2[C@@H]1SC(C)(C)[C@@H]2C(=O)O [Flucloxacillin sodium]
active: [4] 0.0123
inactive: [1] 0.993 | Shigella flexneri 1.01 | Vibrio cholerae 0.999 | [2] 0.989 | P. vulgatus WT 0.132 | [3] 1.02

CN1CCN(c2c(F)cc3c(=O)c(C(=O)O)cn(CCF)c3c2F)CC1 [Fleroxacin]
inactive: P. vulgatus RND KO 0.727 | P. vulgatus WT 0.585
active: Shigella flexneri 0.0225 | Vibrio cholerae 0.0321 | [2] 0.0196 | [3] 0.00801 | [4] 0.00549

C[C@]12CC[C@H]3C(=CCc4cc(O)ccc43)[C@@H]1CCC2=O [Equilin]
inactive: [1] 1.01 | Shigella flexneri 0.993 | Vibrio cholerae 0.99 | [2] 1.01 | P. vulgatus RND KO 0.993 | P. vulgatus WT 0.991 | [3] 1 | [4] 0.95

C[C@]1(Cn2ccnn2)[C@H](C(=O)O)N2C(=O)C[C@H]2S1(=O)=O [Tazobactam]
inactive: [1] 0.986 | Shigella flexneri 0.976 | Vibrio cholerae 0.972 | [2] 0.99 | P. vulgatus WT 0.57 | [3] 0.99 | [4] 1

CN(Cc1cnc2nc(N)nc(N)c2n1)c1ccc(C(=O)N[C@@H](CCC(=O)O)C(=O)O)cc1 [Amethopterin]
inactive: [1] 0.983 | Shigella flexneri 0.948 | Vibrio cholerae 0.912 | [2] 0.982 | P. vulgatus WT 0.916 | [3] 0.997 | [4] 0.7

Nc1nc2ccc(OC(F)(F)F)cc2s1 [Riluzole hydrochloride]
inactive: [1] 1.01 | Shigella flexneri 0.993 | Vibrio cholerae 0.937 | [2] 0.984 | P. vulgatus RND KO 0.999 | [3] 0.979 | [4] 0.976

CCN(CC)C(=S)SSC(=S)N(CC)CC [Disulfiram]
inactive: Shigella flexneri 0.968 | Vibrio cholerae 0.989 | [2] 0.97 | P. vulgatus RND KO 0.896 | P. vulgatus WT 1.07 | [3] 0.995 | [4] 1

CCOC(=O)OC(C)OC(=O)[C@@H]1N2C(=O)[C@@H](NC(=O)[C@H](N)c3ccccc3)[C@H]2SC1(C)C (stereo partly drawn) [Bacampicillin hydrochloride]
inactive: Vibrio cholerae 1 | [3] 0.154
active: [1] 0.00881 | Shigella flexneri 0.0323 | [2] 0.277 | [4] 0.0179

Cc1onc(-c2ccccc2)c1C(=O)N[C@@H]1C(=O)N2[C@@H]1SC(C)(C)[C@@H]2C(=O)O [Oxacillin sodium]
inactive: [1] 0.975 | Shigella flexneri 1.03 | Vibrio cholerae 0.961 | P. vulgatus WT 0.151 | [3] 0.994
active: [2] 0.908 | [4] 0.0924

CCC(=O)OCC(=O)[C@@]1(OC(=O)CC)[C@@H](C)C[C@H]2[C@@H]3CCC4=CC(=O)C=C[C@]4(C)[C@@]3(Cl)[C@@H](O)C[C@@]21C [Beclomethasone dipropionate]
inactive: [1] 0.99 | Shigella flexneri 0.956 | Vibrio cholerae 0.965 | [2] 1.01 | P. vulgatus WT 0.972 | [3] 1.01 | [4] 0.975

CCOc1ccc2ccccc2c1C(=O)N[C@@H]1C(=O)N2[C@@H]1SC(C)(C)[C@@H]2C(=O)O [Nafcillin sodium salt monohydrate]
inactive: [1] 0.981 | Shigella flexneri 0.973 | Vibrio cholerae 0.96 | [2] 0.967 | [3] 1

CCn1cc(C(=O)O)c(=O)c2cnc(N3CCNCC3)nc21 [Pipemidic acid]
active: Shigella flexneri 0.113 | Vibrio cholerae 0.0338 | [2] 0.0731 | [4] 0.04
inactive: P. vulgatus RND KO 1.02 | P. vulgatus WT 0.996 | [3] 0.107

NS(=O)(=O)c1cc2c(cc1Cl)N=C(CSCc1ccccc1)NS2(=O)=O [Benzthiazide]
inactive: [1] 0.998 | Shigella flexneri 0.958 | Vibrio cholerae 0.947 | [2] 1.01 | P. vulgatus RND KO 0.99 | P. vulgatus WT 0.992 | [3] 1.01 | [4] 0.996

CCC(=O)[C@@]1(C)[C@H](C)C[C@H]2[C@@H]3CCC4=CC(=O)C=C[C@]4(C)[C@H]3[C@@H](O)C[C@@]21C [Rimexolone]
inactive: [1] 1.01 | Shigella flexneri 1.01 | Vibrio cholerae 1.01 | [2] 0.997 | P. vulgatus RND KO 1.03 | P. vulgatus WT 1.07 | [3] 1 | [4] 0.999

Cc1onc(-c2ccccc2Cl)c1C(=O)N[C@@H]1C(=O)N2[C@@H]1SC(C)(C)[C@@H]2C(=O)O [Cloxacillin sodium salt]
inactive: [1] 1.01 | Shigella flexneri 1 | Vibrio cholerae 0.99 | [2] 1.01 | [3] 0.994
active: [4] 0.0356

O=C1NCC2(CCN(CCc3ccccc3)CC2)O1 [Fenspiride hydrochloride]
inactive: [1] 0.967 | Shigella flexneri 0.947 | Vibrio cholerae 0.994 | [2] 0.971 | P. vulgatus RND KO 0.988 | P. vulgatus WT 0.974 | [3] 1 | [4] 0.993

CC1(C)S[C@@H]2[C@H](NC(=O)[C@H](N)c3ccccc3)C(=O)N2[C@H]1C(=O)O [Ampicillin trihydrate]
active: [1] 0.00858 | Shigella flexneri 0.0549 | Vibrio cholerae 0.254 | [2] 0.0564 | P. vulgatus WT 0.0887 | [3] 0.0624 | [4] 0.0201

O=C(O)[C@H]1/C(=C/CO)O[C@@H]2CC(=O)N21 [Clavulanate potassium salt]
inactive: [1] 1.01 | Shigella flexneri 1.03 | Vibrio cholerae 1.08 | [2] 1.03 | P. vulgatus WT 1.12 | [3] 0.995 | [4] 0.999

O=c1[nH]c(=O)n([C@H]2C[C@H](O)[C@@H](CO)O2)cc1C(F)(F)F [Trifluridine]
inactive: Shigella flexneri 1.01 | Vibrio cholerae 1.05 | [2] 0.997 | P. vulgatus RND KO 0.13 | P. vulgatus WT 0.123 | [3] 0.964 | [4] 0.958

CCCC(=O)Nc1ncnc2c1ncn2[C@@H]1O[C@@H]2COP(=O)(O)O[C@H]2[C@H]1OC(=O)CCC [Bucladesine sodium salt]
inactive: Shigella flexneri 1 | Vibrio cholerae 1.01 | [2] 0.998 | P. vulgatus RND KO 1.02 | P. vulgatus WT 1.01 | [3] 1.01 | [4] 1.01

Clc1ccc(Cn2c(CN3CCCC3)nc3ccccc32)cc1 [Clemizole hydrochloride]
inactive: [1] 0.98 | Shigella flexneri 0.988 | Vibrio cholerae 0.922 | [2] 0.986 | P. vulgatus RND KO 0.902 | P. vulgatus WT 0.857 | [3] 0.997 | [4] 0.949

CCN1CCN(C(=O)N[C@@H](C(=O)N[C@@H]2C(=O)N3[C@@H]2SC(C)(C)[C@@H]3C(=O)O)c2ccccc2)C(=O)C1=O [Piperacillin sodium salt]
inactive: [3] 0.734
active: Shigella flexneri 0.098 | Vibrio cholerae 0.63 | [2] 0.291 | P. vulgatus RND KO 0.0135 | P. vulgatus WT 0.0163 | [4] 0.00671

CC(C)NC[C@@H](O)COc1cccc2ccccc12 [(R) Propranolol hydrochloride]
inactive: Shigella flexneri 1.02 | Vibrio cholerae 1.02 | [2] 0.999 | P. vulgatus RND KO 0.978 | P. vulgatus WT 0.988 | [3] 0.984 | [4] 0.983

Nc1nc(Cl)nc2c1ncn2[C@H]1C[C@H](O)[C@@H](CO)O1 [Cladribine]
inactive: [1] 0.985 | Shigella flexneri 0.949 | Vibrio cholerae 0.982 | [2] 1 | P. vulgatus RND KO 1.01 | P. vulgatus WT 1.02 | [3] 0.915 | [4] 0.911

CCC1=C(C)CN(C(=O)NCCc2ccc(S(=O)(=O)NC(=O)N[C@H]3CC[C@H](C)CC3)cc2)C1=O [Glimepiride]
inactive: [1] 1.02 | Shigella flexneri 1.01 | Vibrio cholerae 1.02 | [2] 1.01 | P. vulgatus RND KO 1.03 | P. vulgatus WT 1.01 | [3] 1.03 | [4] 0.993

CCOC(=O)O[C@]1(C(=O)COC(=O)CC)CC[C@H]2[C@@H]3CCC4=CC(=O)C=C[C@]4(C)[C@H]3[C@@H](O)C[C@@]21C [Prednicarbate]
inactive: [1] 1.01 | Shigella flexneri 1.03 | [2] 1 | P. vulgatus RND KO 1 | P. vulgatus WT 1.04 | [3] 0.992 | [4] 0.967

N=C(N)c1ccc(OCCCCCOc2ccc(C(=N)N)cc2)cc1 [Pentamidine isethionate]
inactive: Shigella flexneri 0.984 | Vibrio cholerae 1.02 | [2] 1.02 | P. vulgatus RND KO 0.591 | P. vulgatus WT 0.749 | [3] 0.999 | [4] 0.985

— the supplement of paper PMC12350171
